Most compounds without a hit are left out; they make up all but 6.5% or so of the library.
Fluor 339 460: intrinsic fluorescence of library compounds, ex339/em460 – biochemical, MLSMR library, data from DPM-DC assay, artefact control, profiling panel. fluorescence fold increase at 10 µM. AID 709. compound autofluorescence, ex339/em460 nm, NADH buffer; hits give high values; 1 = no-compound wells, NADH background. 5.5% of 65,000 active;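 active = at 10 µM, mean starting fluorescence two-fold or more over control wells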;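 note: signal is the first read of a kinetic run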
PMK inhibit: blocks S. pneumoniae phosphomevalonate kinase; 0.49% of 65,000 active; purified PMK, PK/LDH-coupled NADH absorbance 340 nm; inhibition, % at 10 µM; AID 539;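 active = top-ranked compounds by inhibition in the single 10 µM screen, taking a fixed number of the strongest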;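 note: 0% = full reaction with DMSO carrier and 100% = background rate without enzyme reaction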
NADH enzymes: blocks coupling enzymes of NAD/NADH assays. IC50, µM (series often up to 10 µM), for the others: at the top dose inhibition. coupled PK/LDH NADH assays, four targets. 0.02% of 65,000 active;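 active = single-dose screening hits from any of four coupled enzyme assays that gave an IC50 when retested across doses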;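 note: the DPM-DC format reads NADH fluorescence rather than 340 nm absorbance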
MK inhibit: S. pneumoniae mevalonate kinase inhibition; inhibition, % at 10 µM; purified MK, PK/LDH-coupled NADH absorbance 340 nm; 0.48% of 65,000 active;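 active = ranked among the strongest by inhibition in the single 10 µM screen, a fixed top-ranked set picked for dose follow-up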
A340 absorber: compound absorbs light at 340 nm; compound absorbance at 340 nm, fold over control; fold change at 10 µM; AID 708; 65,000 tested, under 10 active;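 active = at 10 µM dose, initial 340 nm absorbance at least 2 fold that of control wells; inactive = change under 2 fold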;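 note: initial absorbance extrapolated from kinetic A340 decline of NADH oxidation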
Spn DPM-DC inh: S. pneumoniae DPM-DC inhibition. purified DPM-DC, PK/LDH coupled NADH fluorescence. calls only at 10 µM. 0.49% of 65,000 active;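 active = the 320 compounds with the highest percent inhibition in the single-dose primary screen, excluding strongly autofluorescent ones, cut at about 32% in these data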;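 note: kinetic rate of NADH fluorescence loss reporting ADP formed by the decarboxylase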
An asterisk follows results filed as active; i = inactive; . = no result shown; + = active, no number.

SMILES	Fluor 339 460	PMK inhibit	NADH enzymes	MK inhibit	A340 absorber	Spn DPM-DC inh
CCOC(=O)CCc1c(C)c2ccc(OC(C)C(=O)OCC)c(C)c2oc1=O (centres undefined)	3.8*	3	2%	1	1.1	.
CCOC(=O)c1[nH]c2ccc(OCC)cc2c1NC(=O)CN1CCN(c2ccccn2)CC1	3.9*	15	8%	1	1.1	.
O=c1c2[nH]c3ccccc3c2ncn1CCN1CCCCC1	2.1*	5	11%	9	1	i
Cc1cccc(N2CCN(C(=O)c3cc4c(=O)n(C)c5ccccc5c4n3C)CC2C)c1 (centres undefined)	1.1	3	5%	11	1	i
O=c1oc2ccccc2cc1-c1cn2cccnc2n1	3.6*	19	20%	20	1.2	.
CCN1CCN(Cc2ccc(NC(=O)Nc3ccc(SC)cc3)cc2)CC1	1.1	7	2%	10	1	i
CC(NC(=O)Nc1ccc(F)cc1F)c1ccncc1 (centres undefined)	1.1	0	5%	14	1.1	i
Cc1cc(C(=O)Nc2sc3c(c2C#N)CCC(C)C3)cs1 (centres undefined)	2*	8	8%	16	1	i
CSc1nnc(-c2cc3ccccc3cc2O)n1C	2.3*	0	3%	5	1.1	.
O=[n+]1cc(-c2cc3ccccc3o2)n([O-])c2c1CCCC2	2.9*	13	16%	12	1.2	i
COc1ccc(S(=O)(=O)Nc2ccc3oc(C)c(C(=O)O)c3c2)cc1	1.1	0	3%	9	1.1	i
O=C(NCCC1=CCCCC1)C1CCCN(c2nc3ccccc3o2)C1 (centres undefined)	1	20	8%	5	0.98	i
COCCn1c(SCC(=O)Nc2cccc(C(=O)OC)c2)nc2ccccc2c1=O	1	6	6%	12	1	i
COCCCn1c(-c2ccccc2)nc2ccccc2c1=O	1.1	0	1%	2	1	i
COC(=O)C1=CNC=C(C(=O)OC)C1c1ccc(C(=O)OC)cc1	2.1*	14	9%	4	1.1	.
CS(=O)(=O)N(CCc1ccccc1)CC(=O)NCc1ccco1	1.1	6	4%	6	1	i
N=c1oc2ccc3ccccc3c2cc1-c1nnc2n1CCCCC2	2.1*	13	9%	4	1.1	.
CC(C)OCCCNC(=O)Cn1nc(-c2ccccc2)ccc1=O	1.2	5	4%	7	1	i
Cc1oc2ncnc(N)c2c1C	1.2	10	7%	11	0.98	i
O=c1[nH]c(-c2ccc(Cl)cc2)nc2c1cnn2-c1ccccc1	2.3*	0	7%	7	1.1	i
Cc1c(-c2ccccc2)nc(N)c(C#N)c1-c1ccco1	2.6*	11	7%	10	1.1	i
COc1cccc(CN2CCN(C(=O)c3cccc4ccccc34)CC2)c1OC	1.1	9	5%	7	1	i
Cc1ccc(-c2nc3ccccc3o2)cc1NC(=O)c1ccc2c(c1)OCO2	1.8	6	6%	8	1	i
NC(=O)C1CCCNC1 (centres undefined)	1	13	4%	0	0.98	i
O=C(O)CCc1ccc(-c2cccs2)n1CC1CCCO1 (centres undefined)	3*	1	12%	5	1.1	i
SMILES	Fluor 339 460	PMK inhibit	NADH enzymes	MK inhibit	A340 absorber	Spn DPM-DC inh
CCCn1c(=NC(C)=O)c(C#N)cc2c(=O)n3cccc(C)c3nc21	2.9*	8	2%	0	1	.
Cc1ccc(OCC(=O)N2CCN(C(=O)CCC3CCCC3)CC2)cc1	1	9	10%	6	0.99	i
CC1(c2ccccn2)Nc2ccccc2-c2nc3ccccc3n21 (centres undefined)	3.8*	5	4%	2	1.1	.
CN(C)c1ccc(-c2nnc(-c3ccc(S(=O)(=O)C(F)F)cc3)o2)cc1	1.4	10	7%	8	1.1	i
Cc1cccc(C)c1NC(=O)C(c1ccccc1)N1CCC2(CC1)OCCO2 (centres undefined)	1	12	5%	3	0.99	i
CCOC(=O)C1=C(CS(=O)(=O)c2ccc(F)c(C)c2)NC(=O)NC1c1ccc(O)c(O)c1 (centres undefined)	1	4	3%	9	0.99	i
CNC(=O)C1CC(=O)N(Cc2ccc3c(c2)OCO3)C(=Nc2ccc(OC)cc2)S1 (centres undefined)	1.1	27*	9%	0	1	i
COc1ccc2cc(CN(C(=O)Nc3ccccc3OC)C3CCCC3)c(=O)[nH]c2c1	1.1	9	6%	9	1.1	i
CN(C)c1ccc(-c2nn3c(-c4ccncc4)nnc3s2)cc1	1.3	0	3%	4	1.1	i
Cc1nc2sccn2c1-c1csc(NCc2ccccc2)n1	1.2	9	5%	.	1.1	i
COc1ccccc1-n1cc(C(=O)NCC(=O)N2CCN(c3ccccc3)CC2)c2ccccc2c1=O	1.3	2	2%	4	0.99	i
Clc1ccc(-n2nnnc2SCc2c(-c3ccccc3)nc3sccn23)cc1	1.1	3	1%	0	1	i
COc1cc(OC)c(-c2nn3c(-c4ccco4)nnc3s2)cc1OC	3.4*	7	6%	4	1.2	.
COc1ccccc1CNCc1cc(OC)c(OC)cc1OC	1.1	22	25%	53*	1.1	i
O=C(OCCN1C(=O)c2ccccc2C1=O)c1cccc(OC(F)F)c1	1.1	11	4%	0	0.99	i
CCOC(=O)c1[nH]c2ccc(F)cc2c1NC(=O)CN1CCN(C/C=C/c2ccccc2)CC1	2.6*	11	8%	9	1	i
CCNc1nnc(-c2ccccc2OC)s1	2.1*	9	8%	7	1.1	.
CN(C)c1oc(-c2ccccc2F)nc1C#N	2.4*	2	2%	4	1.1	.
CCOC(=O)C1CCN(Cc2ccc(OC)c(C)c2OC)CC1	1	16	9%	48*	0.98	i
NC(=O)c1ccccc1NS(=O)(=O)Cc1ccccc1	2.1*	10	7%	3	1.1	.
COc1ccccc1N1CC(O)=C(c2nc3ccccc3c(=O)[nH]2)C1=N	2.5*	7	7%	22	1	i
Cc1cc(C)c2cc(C#N)c(NCCCNC(=O)CCC(=O)O)nc2c1	3.7*	10	6%	2	1	.
Nc1c(S(=O)(=O)c2cccs2)c2nc3ccccc3nc2n1CC1CCCO1 (centres undefined)	3*	10	4%	9	1	.

Screens (PubChem)
